Reference: ChEMBL document CHEMBL4513216, “Probing the Open Global Health Chemical Diversity Library for Multistage-Active Starting Points for Next-Generation Antimalarials” (ACS Infect Dis, 2020)
The whole screen tested about 69,000 compounds, of which about 8,600 (12%) showed an effect of 50% or more. Shown is part of a subset that was picked to be rich in strong results.

tested on: Plasmodium berghei; test: Screen against P. berghei liver stage (PbLuc), transformed with Luciferase, at 10uM; format: functional, HepG2; conditions: tested at 10 uM

SMILES	INHIBITION
Cc1cc(CN2CCN(c3nn4cc(C)nc4s3)CC2)on1	37%
COc1ccc(CN2C[C@@H]3CN(C(=O)[C@H]4CCCO4)C[C@@H]3C2=O)cc1	-43%
Cc1ccc(NC2CCN(C(=O)c3ccc(Cl)cc3F)CC2)nn1	37.9%
CCNc1ncc(C(=O)NC2CCSC2)cn1 (centres undefined)	37.7%
CC(c1ccco1)N(C(=O)CNc1ccc(C#N)cc1)C1CC1 (centres undefined)	21.5%
COCCN1CCC(CNC(=O)Nc2ccc(SC(F)(F)F)cc2)C1 (centres undefined)	66.5%
CCC(=O)N1CCC(c2nc3c(c(NC)n2)CN(C)CC3)C1 (centres undefined)	-22.6%
CCS(=O)(=O)c1ccc2oc([C@H]3CCN(Cc4cccnc4)C3)nc2c1	19.8%
Cc1ccc(C(=O)N2CCN(Cc3cccs3)CC2)c(=O)[nH]1	3.865%
CS(=O)(=O)N1CCOCC2(CN(Cc3ccc(F)cc3)CCO2)C1 (centres undefined)	57.4%
CC(C)(C)c1cnc(CN2CCCS(=O)(=O)CC2)o1	-7.94%
CCN1CCC12CCN(C(=O)c1ccsc1)C2 (centres undefined)	-30%
Cn1cc(C(=O)N2CCCC(Cc3cnccn3)C2)cn1 (centres undefined)	-12.2%
Cn1ccnc1CN1CCc2onc(COCC3CC3)c2C1	19.6%
CNc1cc(C)nc(C2COCCN2CCOc2ccc(F)cc2)n1 (centres undefined)	-12.625%
FC(F)(F)CN1CCC(CNc2nc3ccccc3o2)C1 (centres undefined)	24.8%
CCN(CC)CCNC(=O)CCc1c(C)nn(-c2ccccc2Cl)c1C	48%
COCc1nc2cc(NCc3cc[nH]n3)ccc2o1	67.1%
CNC(=O)CN1CCC(c2nn(C)c(=O)n2-c2ccccc2)CC1	53.7%
COc1ccc(S(=O)(=O)C(F)(F)F)cc1NC(=O)CSCC#N	48.3%
Fc1cccc(Cl)c1Cn1ncnc1CSCCN1CCCC1	39.9%
CCc1cc(N(C)Cc2ccncn2)n2nc(C)c(C)c2n1	42.3%
CN(Cc1ccc2c(c1)OCO2)C(=O)NCCc1cnn(C)c1	28.15%
O=C(c1ccncc1)N1CCc2ncnc(C3CCOC3)c2CC1 (centres undefined)	49.7%
CN(CC(=O)N1CCc2[nH]c3ccccc3c2C1)CC1OCCO1	22.9%
Cc1ccc(CN2Cc3nccn3CC(Cn3cncn3)C2)s1 (centres undefined)	-9.02%
O=C(NCCN1CCOCC1)c1ccn(COc2ccc(F)cc2)n1	-8.9%

SMILES	INHIBITION
Cc1cs/c(=N/C(=O)c2csc(NCC(C)C)n2)[nH]1	90.8%
COCCn1cncc1CN1CCCC(C(=O)Cc2ccccc2)C1 (centres undefined)	20.5%
O=C(Nc1nc2c(s1)CN(S(=O)(=O)C1CC1)CC2)Nc1ccccc1F	64.5%
NC(=O)C1CCCN(c2ccc(CNC(=O)c3cc[nH]n3)cc2)C1 (centres undefined)	-25.8%
CCOc1cc(C(=O)N2CCCC2)cc2occc12	50.7%
Cc1ncoc1C(=O)N1CC[C@@H](O)[C@@H](O)[C@H](N2CCC(F)(F)CC2)C1	20.4%
CN1CCCC(CCC(=O)N2CCc3onc(C(=O)N(C)C)c3C2)C1 (centres undefined)	12%
Cc1cnc(CN2CCC(N(C)Cc3nnc(C4CC4)n3C)C2)cn1 (centres undefined)	27.5%
Cn1cc(C[C@H]2[C@H](N3CCOCC3)CCN2C(=O)c2ccco2)cn1	17.1%
CCOc1ccccc1OC1CCN(C(=O)c2cnsn2)CC1	21.5%
CC(C)n1cc(CN2CCCN(C(=O)c3cccn3C)CC2)cn1	34.6%
CC(C)Cc1cc(-c2cc(-c3ccc[nH]3)nc(N)c2C#N)n[nH]1	48.8%
CC(=O)NC1CCCN(Cc2ccc(OCc3ccccn3)cc2)C1 (centres undefined)	41.8%
O=C1N(Cc2ccc(F)c(F)c2)CCCC12CCN(C1CCSCC1)C2 (centres undefined)	80.8%
COc1ccc(N2CCC(N(C)C(C)C(=O)N(C)C)CC2)cc1 (centres undefined)	45.3%
Cn1cccc1C(=O)N1CCc2ccc(=O)n(C)c2CC1	21.4%
COc1ccc(C(=O)NCC(c2cccn2C)N2CCCC2)c(OC)c1 (centres undefined)	-11.1%
Cc1cc(NC(C)c2nnn[nH]2)n2nc(C)c(C)c2n1 (centres undefined)	5.91%
CN(Cc1ccc(C(=O)O)cc1)C(=O)c1sccc1OC(F)F	52.5%
CN(CC(=O)N1CC(C)(C)[C@](O)(C2CC2)C1)Cc1cccnc1	-3.94%
CC(c1ccc(F)cc1F)N1CCN(CCN2CCCC2=O)CC1 (centres undefined)	63%
CC(C)CNC(=O)C1=NOC2(CCN(Cc3ccc(C(C)C)cc3)C2)C1 (centres undefined)	80.2%
Cc1c[nH]c(CN(C)C(=O)[C@@]23CNC[C@@H]2CN(c2ncccn2)C3)n1	30%
CCc1ncc(CN2CCC3(CCCN(CC4CCC4)C3)C2)cn1 (centres undefined)	57.5%
Cc1nc(C2CCCN2C(=O)c2ccccc2)ncc1C(N)=O (centres undefined)	40.4%
Cc1cc(C)c2nc(CN3CCOCC(O)C3)cc(O)c2c1 (centres undefined)	17.6%
CC(C)Nc1nc(O)cc(C2CC(=O)N(Cc3ccccn3)C2)n1 (centres undefined)	-23.8%
